According to PubChem BioAssay (NCI):
“And” between values parts separate entries of the source, which are not always exact repeats. Equal values may be shown once. About 83,000 compounds went through this panel and 20% of them were active in at least one assay; those are over-represented in the sample as a whole.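 Activity criterion: percent growth below 10, measured after cells in 96-well plates were exposed to a single compound concentration for 48 hours.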 A structure can be active in one record and inactive in another. The source made the active and inactive calls.

How the values were obtained:
Test in all cases: NCI-60 one-dose screen, 48 h (100 = growth as untreated, 0 = no growth, -100 = all killed)
[1] = test system: HCT-15 colon; details: 10 µM unless noted
[2] = test system: HT29 colon; details: 10 µM unless noted
[3] = test system: SNB-75 CNS; details: 10 µM unless noted
[4] = test system: SNB-19 CNS; details: 10 µM unless noted
[5] = test system: U251 CNS; details: 10 µM unless noted
[6] = test system: PC-3 prostate; details: 10 µM unless noted
[7] = test system: SK-MEL-5 melanoma; details: 10 µM unless noted
[8] = test system: UACC-62 melanoma; details: 10 µM unless noted
[9] = test system: LOX IMVI melanoma; details: 10 µM unless noted
[10] = test system: SK-MEL-28 melanoma; details: 10 µM unless noted
[11] = test system: SK-MEL-2 melanoma; details: 10 µM unless noted
[12] = test system: EKVX NSCLC; details: 10 µM
[13] = test system: SN12C renal; details: 10 µM unless noted
[14] = test system: UO-31 renal; details: 10 µM unless noted
[15] = test system: TK-10 renal; details: 10 µM unless noted
[16] = test system: ACHN renal; details: 10 µM unless noted
[17] = test system: CAKI-1 renal; details: 10 µM unless noted
[18] = test system: A498 renal; details: 10 µM unless noted
[19] = test system: CCRF-CEM leukemia; details: 10 µM
[20] = test system: MOLT-4 leukemia; details: 10 µM unless noted

| Compound | growth [1] | growth [2] | growth [3] | growth [4] | growth [5] | growth [6] | growth [7] | growth [8] | growth [9] | growth [10] | growth [11] | growth [12] | growth [13] | growth [14] | growth [15] | growth [16] | growth [17] | growth [18] | growth [19] | growth [20] |
| --- | --- | --- | --- | --- | --- | --- | --- | --- | --- | --- | --- | --- | --- | --- | --- | --- | --- | --- | --- | --- |
| CC1=C/C(O)CC(=O)Cc2nc(co2)C(=O)N2CCC=C2C(=O)OC(C(C)C)C(C)/C=C\C(=O)NC/C=C\1 (configuration not stated) | 90.1% (inactive) | 76.7% (inactive) | 80.8% (inactive) | 89.8% (inactive) | 92.9% (inactive) | 71.5% (inactive) | 96.7% (inactive) | 84.9% (inactive) | 59.6% (inactive) | 32.6% (inactive) | 21.8% (inactive) | 90.2% (inactive) | 87.9% (inactive) | 75.1% (inactive) | 127% (inactive) | 86.2% (inactive) | 81% (inactive) | 90.9% (inactive) | 37% (inactive) | 77.4% (inactive) |
| CC(=O)OCC1OC(OC(C)=O)C(OC(C)=O)C(OC(C)=O)C1OC(C)=O (configuration not stated) | 98.2% (inactive) and 104% (inactive) | 110% (inactive) and 115% (inactive) | 67.1% (inactive) and 98.6% (inactive) | 102% (inactive) and 106% (inactive) |  | 105% (inactive) and 104% (inactive) | 102% (inactive) and 100% (inactive) | 109% (inactive) and 99.9% (inactive) | 96.9% (inactive) and 97.3% (inactive) | 103% (inactive) and 109% (inactive) | 109% (inactive) and 111% (inactive) | 99.7% (inactive) | 104% (inactive) and 105% (inactive) | 79.8% (inactive) and 94.2% (inactive) | 110% (inactive) and 106% (inactive) | 96.4% (inactive) and 105% (inactive) | 97.1% (inactive) and 100% (inactive) | 112% (inactive) and 85.9% (inactive) | 95.2% (inactive) and 110% (inactive) | 98.9% (inactive) and 99.9% (inactive) |
| O=C(O)/C=C\C(=O)Nc1cccc2ccccc12 | 102% (inactive) and 96.9% (inactive) | 98.1% (inactive) and 110% (inactive) | 70% (inactive) and 83% (inactive) | 104% (inactive) and 100% (inactive) | 94.2% (inactive) and 102% (inactive) | 103% (inactive) and 93.6% (inactive) | 95.3% (inactive) and 108% (inactive) | 99.8% (inactive) and 79.8% (inactive) | 102% (inactive) and 104% (inactive) | 101% (inactive) and 116% (inactive) | 88.2% (inactive) and 130% (inactive) | 65.1% (inactive) and 112% (inactive) | 97.6% (inactive) and 92.3% (inactive) | 59.7% (inactive) and 72% (inactive) | 107% (inactive) and 121% (inactive) | 90.5% (inactive) and 99.2% (inactive) |  | 96.3% (inactive) and 115% (inactive) | 50.7% (inactive) and 101% (inactive) | 77.2% (inactive) and 84.1% (inactive) |
| NC1CCC(C(=O)O)CC1 (configuration not stated) | 106% (inactive) and 98.9% (inactive) | 101% (inactive) and 102% (inactive) | 85.8% (inactive) and 82% (inactive) | 105% (inactive) and 110% (inactive) |  | 93.3% (inactive) and 86.9% (inactive) | 102% (inactive) and 103% (inactive) | 97.7% (inactive) and 101% (inactive) | 107% (inactive) and 96.2% (inactive) | 103% (inactive) and 107% (inactive) | 104% (inactive) and 102% (inactive) | 103% (inactive) and 105% (inactive) | 97% (inactive) and 103% (inactive) | 105% (inactive) and 87% (inactive) | 97.7% (inactive) and 102% (inactive) | 106% (inactive) and 105% (inactive) |  | 94.7% (inactive) and 86.6% (inactive) | 80.9% (inactive) and 79.5% (inactive) | 107% (inactive) and 98% (inactive) |
| N#CC(C#N)N=Nc1ccc(Cl)cc1 | 15.1% (inactive) | 24.7% (inactive) | 72% (inactive) | 94.2% (inactive) |  | 54.7% (inactive) | 79.6% (inactive) |  | 53.5% (inactive) | 42.2% (inactive) | 77.3% (inactive) | 77% (inactive) | 33.5% (inactive) | 10.6% (inactive) | 42.9% (inactive) | 26.9% (inactive) | 4.49% (active) | 86% (inactive) | 28.6% (inactive) | 37.6% (inactive) |
| c1ccc(-c2nc3ccccc3s2)cc1 | 92.2% (inactive) | 114% (inactive) | 91.7% (inactive) | 95.3% (inactive) |  | 86.9% (inactive) | 89.8% (inactive) | 75.7% (inactive) | 88.5% (inactive) | 104% (inactive) | 112% (inactive) | 85.5% (inactive) | 88.7% (inactive) | 66.9% (inactive) |  | 87.1% (inactive) | 79.7% (inactive) | 100% (inactive) | 101% (inactive) |  |
| CCCCCCCCCCNC(=O)CI | 14% (inactive) | -54.9% (active) | -30.7% (active) | 89.2% (inactive) |  | -39.8% (active) | 3.04% (active) | 59.4% (inactive) | -73.2% (active) | 58.4% (inactive) | -50.1% (active) |  | 33.9% (inactive) | -90.1% (active) | 15.5% (inactive) | -93.7% (active) | -93.5% (active) | 111% (inactive) | -47.1% (active) |  |
| O=C1NC(N/N=C\C(O)C(O)C(O)CO)=N/C1=C/c1ccc(Cl)cc1 (configuration not stated) |  |  |  |  |  |  |  | 3.82% [100 µM] (active) and -100% [100 µM] (active) and 32.5% [100 µM] (inactive) |  |  |  |  |  |  | 54.4% [100 µM] (inactive) and -100% [100 µM] (active) and 89.6% [100 µM] (inactive) |  |  |  |  |  |
| COc1ccc(N/C=C/C2=[N+](C)c3ccccc3C2(C)C)c(OC)c1 | 99.3% (inactive) | 87.4% (inactive) | 89.5% (inactive) | 102% (inactive) |  | 87.6% (inactive) | 90.9% (inactive) | 92.9% (inactive) | 96% (inactive) | 113% (inactive) | 114% (inactive) |  | 96.6% (inactive) | 78.8% (inactive) | 106% (inactive) | 104% (inactive) | 81.9% (inactive) |  | 90.7% (inactive) |  |
| CCN(CCNS(C)(=O)=O)c1ccc(N)c(C)c1 | 71.5% (inactive) and 106% (inactive) | 87.8% (inactive) | 128% (inactive) and 95.5% (inactive) | 101% (inactive) and 109% (inactive) |  | 86.7% (inactive) and 78.7% (inactive) | 81.1% (inactive) and 98.4% (inactive) | 71.4% (inactive) and 82.2% (inactive) | 52.9% (inactive) and 68.4% (inactive) | 80.2% (inactive) and 104% (inactive) | 21.6% (inactive) | 88.9% (inactive) | 88.1% (inactive) and 93.5% (inactive) | 42.2% (inactive) | 55.8% (inactive) and 17.7% (inactive) | 27.9% (inactive) and 76.2% (inactive) |  | 104% (inactive) and 94.2% (inactive) | 35.7% (inactive) | 66.3% (inactive) and 96.3% (inactive) |
| Nc1cc(N)c(N)cc1N | 54.2% (inactive) | 82.4% (inactive) | 56.6% (inactive) | 84.5% (inactive) |  | 92.7% (inactive) | -92.7% (active) | -40.3% (active) | -93.8% (active) | 78.7% (inactive) | -62.5% (active) | 57.5% (inactive) | -69.7% (active) | -0.0578% (active) | 101% (inactive) | 8.63% (active) | 82.5% (inactive) | 99.8% (inactive) | 89.6% (inactive) | 83.2% (inactive) |
| O=C(O)CCCl |  | 108% (inactive) | 97.9% (inactive) | 104% (inactive) | 101% (inactive) | 96.8% (inactive) | 99.2% (inactive) | 110% (inactive) | 104% (inactive) | 105% (inactive) | 123% (inactive) |  | 107% (inactive) | 97% (inactive) | 107% (inactive) | 101% (inactive) |  | 99.1% (inactive) | 93% (inactive) |  |
| O=C1CSC2=NCCN12 | 107% (inactive) and 97.2% (inactive) | 96.4% (inactive) and 91.5% (inactive) | 87.5% (inactive) and 83.3% (inactive) | 101% (inactive) and 112% (inactive) |  | 102% (inactive) and 121% (inactive) | 88.9% (inactive) and 86.1% (inactive) | 87.1% (inactive) | 94% (inactive) and 90.1% (inactive) | 78.5% (inactive) and 85.8% (inactive) | 89% (inactive) | 99% (inactive) and 64.7% (inactive) | 106% (inactive) and 93.2% (inactive) | 84.6% (inactive) and 90.1% (inactive) | 101% (inactive) and 106% (inactive) | 98.1% (inactive) and 103% (inactive) |  | 92.8% (inactive) and 99.7% (inactive) | 102% (inactive) and 88.1% (inactive) | 106% (inactive) and 67.1% (inactive) |
